Screening results (PubChem)
Only some compounds are listed: those with a hit (about 19% of all), similar ones and a draw of the others.
Pf growth 96h = P. falciparum growth inhibition at 96 hour, primary screen for plastid delayed-death inhibitors; P. falciparum luciferase reporter growth, 96 h; AID 504834; Potency, µM (series often up to 28.7 µM), inactives show at the top dose activity change, negative = inhibition, most hits filed as inhibitors; 6.9% of 320,000 active; also: potency is read from the fitted curve at half-maximal effect; % is scaled to controls: 0 for no effect and ±100 for the full control effect
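Luminescence readout: decreased luciferase signal marks inhibited growth of reporter-expressing P. falciparum in infected red cells (2% hematocrit, 0.05% parasitemia final), exposed to compound two generations (96 h, 37 C, 5% CO2).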
Shiga toxin inh = Shiga toxin inhibition; Vero cells, Shiga toxin protein synthesis inhibition reporter; inhibition, % at 38.7 µM; 9.2% of 290,000 active; AID 2315; in the data active = inhibition mostly above about 28%, no sharp cut-off; inactive = mostly below about 43%; also: 0% is about no effect
AMA1-RON2 inh = disrupts binding of P. falciparum AMA1 to RON2 | AlphaScreen AMA1-biotinylated RON2 peptide binding | Potency, µM (titrated, usually from 58.2 µM), without a hit: at the highest dose activity change, negative = inhibition, hits mostly inhibitors | 0.2% of 360,000 active;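 also: potency is read from the fitted curve at half-maximal effect; 0% = vehicle wells and -100% = peptide control; nearly all actives have a fitted effect of over 45% in size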
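AMA1 (3D7) with his tag at 25 nM final met compounds first, then biotinylated RON2 peptide at 25 nM; detection used donor plus acceptor beads, 10 µg/mL apiece, read by AlphaScreen after 30 min at room temperature.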
Cycloheximide cs = affects cycloheximide protein synthesis inhibition readout, counter-screen. cell reporter, cycloheximide protein synthesis inhibition counterscreen. max response, %. 12% of 300,000 active. AID 2314; in the data active = max response mostly above about 13%, no sharp cut-off; inactive = mostly below about 14%; also: read at 38.3 µM for the half of the compounds with a filed dose; 0% is about no effect
SARS PLP yeast = inhibitors of SARS-CoV papain-like protease in yeast. Potency, µM (doses to about 32.9 µM), for the others: top-dose activity, positive = growth rescue, usual class: activators. 0.19% of 330,000 active. S. cerevisiae expressing SARS-CoV PLpro, growth rescue; calls by dose curve; also: potency is read from the fitted curve at half-maximal effect; 0% is about no effect; nearly all actives have a fitted effect of over 55% in size
Pf growth 48h = inhibits P. falciparum growth in the first generation, 48 h. P. falciparum luciferase growth in erythrocytes, 48 h. Potency, µM (doses to about 28.7 µM), for inactives: top-dose activity change, negative = inhibition, hits mostly inhibitors. 5.9% of 310,000 active. AID 504832; also: potency is read from the fitted curve at half-maximal effect; % is scaled to controls: 0 for no effect and ±100 for the full control effect
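Growth was read as firefly luciferase luminescence after a 48 h, 37 C, 5% CO2 exposure of compounds to reporter-bearing P. falciparum cultures (0.1% parasitemia, 2% hematocrit final) in Albumax-supplemented RPMI 1640.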
Active calls of the source: *; i = inactive; ? = inconclusive; nt = not tested or not shown; + = active, no number; ! = not confirmed by another sample; [ ] = another dose, or the depositor's remark. Unless noted, calls follow the shape of the dose curve; as a rule, active = well fitted curve in the direction sought with a large enough effect; inconclusive = small, poorly fitted or top-dose-only effect, or another doubt; inactive = no such curve, though single readings can be large; an effect the other way counts as inactive or inconclusive.

SMILES	Pf growth 96h	Shiga toxin inh	AMA1-RON2 inh	Cycloheximide cs	SARS PLP yeast	Pf growth 48h
Cn1nc(-c2ccc(NCCO)c([N+](=O)[O-])c2)c2ccccc2c1=O	5.2µM*	-7	5%	-3	0%	-8%
O=C(N/N=C1\CCc2ccccc21)c1ccccc1Cl	132%	96*	8%	53*	5%	120%
O=C(NCCOc1ccc(F)cc1)C1CCC(=O)N(CCc2ccccn2)C1 (stereo unspecified)	?	-8	-7%	10	7%	19%
Cc1cc(S(=O)(=O)N2CCOCC2)ccc1OCC(=O)NCc1ccccn1	11%	-7	2%	-3	12%	13%
Cc1ccc2cc(CCNC(=O)c3ccc(S(=O)(=O)N4CCOCC4)cc3)c(=O)[nH]c2c1	13µM*	1	-2%	-5	?	?
O=C(COc1ccc(S(=O)(=O)N2CCCC2)cc1Cl)NC1CCCC1	nt	18	-5%	3	8%	9.3µM*
Cc1cc(S(=O)(=O)NC2CCCCC2)ccc1OCC(=O)NCc1ccccn1	?	20	0%	-3	6%	13µM*
Cc1cc(C)c(C(=O)CSc2nnc(N)s2)cc1C	57%	21	-20%	26*	0%	39%
Oc1ccc(/C=N/Nc2cccc3cccnc23)c(O)c1	53%	102*	-4%	59*	-28%	55%
CC1CCN(C(CNS(=O)(=O)c2ccccc2)c2ccccc2)CC1 (stereo unspecified)	-22%	nt	-12%	nt	3%	-18%
COc1ccc(Br)cc1S(=O)(=O)N1CCCc2ccccc21	-22%	36*	3%	20*	4%	?
Cc1ccc(-n2nc(C(=O)NCc3ccc(C)o3)c3c4ccccc4n(C)c3c2=O)cc1	?	12	2%	6	7%	nt
O=C(NCc1ccco1)c1ccccc1O	10µM*	9	-2%	1	-11%	-34%
C/C(=N\NC(=O)c1cccc(N/N=C(\C)c2ccc([N+](=O)[O-])cc2)c1)c1ccc([N+](=O)[O-])cc1	4.1µM*	39*	23%	17*	4%	1.7µM*
CN(CCC1CCCCO1)C(=O)CCc1nnc(C2CCCCC2)o1 (stereo unspecified)	?	40*	6%	31*	1%	21%
CCOC(=O)c1ccc(N=c2sc(C(=O)OC)cc(=O)n2CCCN2CCOCC2)cc1	4.7µM*!	-21	-12%	-7	4%	?
Cc1ccc(C)c(Nc2nc(-c3ccncc3)nc3ccccc23)c1	-16%	-3	3%	4	4%	10µM*
Cc1ccc(O)c(NC(=O)c2ccccc2-c2ccccc2C(=O)O)c1	?	nt	9%	-1	3%	21%
O=C(CCNC(=O)c1ccco1)Nc1cccc(C(F)(F)F)c1	-3%	-1	-3%	1	-1%	4%
CCn1nnnc1NC(=O)c1cccc(OC)c1	3%	83*	-9%	32*	0%	88%
COc1ccc2nc(N3CCCC(C(=O)NCCc4ccc(OC)c(OC)c4)C3)sc2c1 (stereo unspecified)	?	95*	4%	17*	-1%	0%
Cn1c(-c2ccc3c(c2)OCO3)cnc1NCc1ccccc1Cl	49%	73*	?	33*	-1%	-4%
CC(C)(C)OC(=O)NCCCC[C@H](NC(=O)c1nc[nH]c1C(=O)NCc1ccccc1)C(=O)OC(C)(C)C	?	-11	117%	9	0%	?
N#Cc1c(N2CCCCC2)nc(N2CCCCC2)c2c1CCN(Cc1ccccc1)C2	98%	-2	-13%	-5	-1%	3.7µM*
O=C(COC(=O)c1ccccc1NCCO)NCCC1=CCCCC1	1%	nt	9%	nt	-1%	?
SMILES	Pf growth 96h	Shiga toxin inh	AMA1-RON2 inh	Cycloheximide cs	SARS PLP yeast	Pf growth 48h
Cc1cccc(NC(=O)CSCC(=O)N(CCC(C)C)c2c(N)n(Cc3ccccc3)c(=O)[nH]c2=O)c1	?	nt	5%	nt	0%	2%
O=C1c2ccccc2C(=O)N1Cc1ccco1	?	-12	13%	-3	1%	12%
COc1ccc(NC(=O)COC(=O)c2c(F)cccc2Cl)cc1OC	175%	76*	nt	41*	1%	128%
O=C(CCN=C1NS(=O)(=O)c2ccccc21)OCc1c(F)c(F)c(F)c(F)c1F	14%	nt	21%	nt	9%	?
CCCCC/C=C\C[C@@H](O)/C=C/C=C/C=C\[C@@H](O)CCCC(=O)O	nt	i	nt	7	nt	nt
CC1=C(C#N)C(c2ccc(O)cc2)C2=C(CCCC2=O)N1 (stereo unspecified)	26%	-19	10%	0	2%	0%
O=C(/C(=C(\[O-])c1ccccc1)[n+]1ccc2ccccc2c1)c1ccc(Cl)cc1	?	68*	-19%	28	9%	?
CC(NS(=O)(=O)c1c(N)n(C)c(=O)n(C)c1=O)c1ccccc1 (stereo unspecified)	2%	57*	-8%	29*	-6%	3%
CN(c1ccc(F)cc1)S(=O)(=O)c1ccc(Cl)c(C(=O)NC2(C)CCS(=O)(=O)C2)c1 (stereo unspecified)	?	nt	-2%	nt	4%	-9%
CN1C=CC(=C2C(=O)c3ccccc3C2=O)C=C1	?	88	nt	38*	-10%	nt
COc1ccc([C@H]2N[C@]3(CCCN(Cc4ccco4)C3=O)[C@H]3C(=O)N(Cc4ccccc4)C(=O)[C@@H]23)cc1	nt	nt	2%	nt	nt	nt
CCc1ccc(OCC(=O)Nc2ccncc2)cc1	?	nt	-4%	14	-4%	37%
Cc1nnc(SCC(=O)c2ccc(C(C)C)cc2)s1	10%	74*	-14%	31*	-1%	32%
CCc1c(C)sc(NC(=O)C2CC(c3c(F)cccc3Cl)=NO2)c1C#N (stereo unspecified)	?	11	-21%	9	-11%	1%
Cc1cc(-n2c(C)cc(C(=O)CSc3nc(N)cc(=O)[nH]3)c2C)no1	?	0	6%	0	1%	-7%
COC(=O)Cc1ccc(NC(=S)NCCO)cc1	0%	2	20%	1	2%	13%
O=C(O)c1cc2c(ccc3ccccc32)oc1=O	0%	-13	nt	-4	9%	nt
COc1ccc(-n2cnc3ccccc32)cc1	nt	28	-1%	20	1%	32%
CCc1n(CC(O)COC2CCCCC2)c2ccccc2[n+]1C (stereo unspecified)	?	-3	2%	6	0%	2.6µM*
CCCc1[nH]n(-c2ccc(F)cc2)c(=O)c1C=Nc1ccc(C)cc1	2%	-4	16%	8	29%	14%
